# From PubChem BioAssay (NCI)
# This is part of a sample that, as a whole, favours compounds with a hit. Of some 79,000 tested, about 15% had one in any assay. A number with no mark means an inactive call. Active and inactive are the calls of the source. No stated cut-off is given here; in the data, active means growth inhibition above about 70%; inactive means the rest.
# Tests used:
# [1] = NCI Yeast Anticancer Drug Screen. Data for the rad50 strain (AID 155);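 further: 0% = growth of vehicle-only cultures of the same strain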; details: S. cerevisiae rad50 strain growth inhibition, active compounds read high
# Procedure, shortened: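 Compounds were tested on a yeast strain with an engineered DNA damage repair alteration; the reported value is growth inhibition normalised to vehicle treatment.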
# [2] = NCI Yeast Anticancer Drug Screen. Data for the mec2-1 strain (AID 157); details: S. cerevisiae mec2-1 strain, active compounds read high
# Procedure, shortened: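 Yeast mec2-1 mutant treated with compound. Readout: growth inhibition vs vehicle controls.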
# [3] = NCI Yeast Anticancer Drug Screen. Data for the sgs1 mgt1 strain (AID 161);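 further: 0% = growth of cultures given vehicle only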; details: S. cerevisiae sgs1 mgt1 strain, active compounds read high
# Procedure, shortened: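 Genetically altered yeast, compound exposure, growth inhibition relative to vehicle.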
# [4] = NCI Yeast Anticancer Drug Screen. Data for the cln2 rad14 strain (AID 165);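 further: 0% = growth equal to vehicle treated cultures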; details: S. cerevisiae cln2 rad14 strain, active compounds read high
# Procedure, shortened: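 cln2 rad14 yeast strain; compound exposure; growth inhibition read vs vehicle controls.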
# [5] = NCI Yeast Anticancer Drug Screen. Data for the bub3 strain (AID 167); details: S. cerevisiae bub3 mutant strain, active compounds read high
# Procedure, shortened: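 Growth of a checkpoint-deficient yeast mutant is measured after compound exposure. Values represent inhibition relative to vehicle.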
# [6] = NCI Yeast Anticancer Drug Screen. Data for the mlh1 rad18 strain (AID 175); details: S. cerevisiae mlh1 rad18 strain growth inhibition, active compounds read high
# Procedure, shortened: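 Yeast w/ defined DNA-repair lesions; compound exposure; growth vs vehicle controls → % inhibition.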
# [7] = at 5.0 µM (retest, dose inferred, filed as 0.5)
# [8] = at 50.0 µM (retest, dose inferred, filed as 5.0)
SMILES,"growth inhibition [1, 7]","growth inhibition [1, 8]",growth inhibition ([1]; at 50.0 µM),"growth inhibition [2, 7]","growth inhibition [2, 8]",growth inhibition ([2]; at 50.0 µM),"growth inhibition [3, 7]","growth inhibition [3, 8]",growth inhibition ([3]; at 50.0 µM),"growth inhibition [4, 7]","growth inhibition [4, 8]",growth inhibition ([4]; at 50.0 µM),"growth inhibition [5, 7]","growth inhibition [5, 8]",growth inhibition ([5]; at 50.0 µM),"growth inhibition [6, 7]","growth inhibition [6, 8]",growth inhibition ([6]; at 50.0 µM)
CCC[CH2][Sn]([CH2]CCC)([S]/C(C#N)=N/N=C/c1ccc(N(C)C)cc1)[S]/C(C#N)=N/N=C/c1ccc(N(C)C)cc1,57%,98% (active),97% (active),66%,98% (active),92.5% (active),52%,98% (active),95.8% (active),40%,94% (active),95% (active),64%,99% (active),95.8% (active),72% (active),98% (active),95.9% (active)
CCN(CC)CCCNc1c(O)cc(C)c2sc3ccccc3c(=O)c12,17%,98% (active),98.7% (active),6%,99% (active),99.2% (active),4%,99% (active),99% (active),12%,96% (active),98.3% (active),14%,95% (active),98.4% (active),6%,98% (active),98.8% (active)
O=S(=O)(Nc1ccc2ccccc2c1)c1ccccc1,-10%,98% (active),97.7% (active),-21%,99% (active),98% (active),2%,99% (active),97.8% (active),7%,93% (active),92.2% (active),-9%,99% (active),97.2% (active),-18%,98% (active),98% (active)
CC(C)(C)CC(C)(C)c1ccc(OCCSC(=N)N)cc1,95% (active),100% (active),99.3% (active),99% (active),100% (active),99.6% (active),75% (active),99% (active),99.2% (active),99% (active),99% (active),98.6% (active),99% (active),100% (active),99.4% (active),99% (active),99% (active),99.2% (active)
COc1cc(OC)cc(C2OC3=C(Nc4ccc([N+](=O)[O-])cc4N3)C2=O)c1 (stereo not given),2%,60%,86.8% (active),10%,40%,59.8%,30%,50%,81.1% (active),11%,29%,57%,24%,16%,51.2%,-4%,49%,82.4% (active)
CCC(CC)(C(=O)Nc1ccc2c(c1)c(=O)c1ccccc1n2C)C(=O)Nc1ccc2c(c1)c(=O)c1ccccc1n2C,7%,97% (active),97% (active),-3%,86% (active),77.7% (active),-25%,71% (active),70.8% (active),-4%,75% (active),73% (active),-10%,78% (active),61.2%,-6%,92% (active),95.7% (active)
Cc1cc([N+](=O)[O-])cc(Cl)c1O,-21%,51%,79.1% (active),-6%,79% (active),88.3% (active),-4%,87% (active),88% (active),7%,69%,85.2% (active),-21%,66%,82.3% (active),-58%,64%,80% (active)
COc1cccc(C(=O)C(CN(C)C)CN(C)C)c1,22%,70% (active),12.2%,26%,69%,30.2%,24%,88% (active),61%,24%,79% (active),33%,24%,85% (active),71.2% (active),30%,93% (active),3%
CN(C)c1cc2nc3ccccc3nc2cc1O,2%,46%,62.9%,-1%,53%,15.6%,-1%,26%,34.6%,-7%,34%,45.8%,-3%,59%,94.5% (active),7%,76% (active),81.9% (active)
O=C(CSC1=NNC2(C(=O)N1)c1ccccc1-c1ccccc12)NC(=S)Nc1ccccc1,-3%,95% (active),96.2% (active),-15%,90% (active),97% (active),-7%,96% (active),98% (active),-8%,86% (active),96.4% (active),-16%,94% (active),97.5% (active),-24%,95% (active),97% (active)
CCC(c1ccc(O)cc1)C(CC)c1ccc(O)c(O)c1 (stereo not given),16%,98% (active),99.6% (active),12%,99% (active),99.5% (active),13%,99% (active),99.5% (active),-2%,99% (active),99.4% (active),10%,98% (active),99.5% (active),12%,97% (active),99.5% (active)
N#C/C(=C\c1c(Cl)cccc1Cl)c1ccccc1,11%,37%,64.3%,-9%,13%,29.3%,12%,33%,42.5%,8%,35%,23%,21%,62%,45.8%,-18%,55%,70.7% (active)
CCOC(=O)CNC(=O)Sc1ccc(C(C)(C)C)cc1C,17%,32%,0.05%,22%,74% (active),19.8%,17%,60%,82% (active),19%,84% (active),75.7% (active),14%,92% (active),69.7%,29%,50%,26.7%
O=C1CCCc2cc3c(nc21)C(=O)CCC3,-8%,-3%,14.7%,-11%,0%,12.6%,3%,0%,13.1%,-7%,2%,47.7%,-6%,1%,0.6%,10%,-9%,2.5%
CC(C)(N=Nc1ccc([N+](=O)[O-])cc1)[N+](=O)[O-],26%,97% (active),95.8% (active),12%,99% (active),53.6%,18%,98% (active),83.3% (active),15%,99% (active),97.2% (active),21%,99% (active),47.4%,23%,99% (active),96.7% (active)
Cc1c(NC(=O)C(=O)N=NC(=O)c2ccncc2)c(O)c2ccccc2c1O,-15%,91% (active),91% (active),-31%,90% (active),93.5% (active),-5%,69%,91.9% (active),-24%,82% (active),90.4% (active),1%,96% (active),91% (active),-6%,93% (active),91.3% (active)
O=C1NOCC1N=Cc1cc(Cl)ccc1O (stereo not given),9%,65%,75.8% (active),3%,30%,16.9%,-7%,35%,26.9%,0%,38%,23.4%,6%,61%,58.9%,9%,78% (active),84% (active)
Cc1nc2sc3c(c2c2nnnn12)CCCC3,2%,28%,6.6%,8%,29%,16.9%,24%,74% (active),53%,4%,23%,-6.5%,3%,11%,27.6%,7%,31%,9.45%
N#CC(C#N)C(C#N)c1ccc(Cl)c(Cl)c1 (stereo not given),79% (active),99% (active),99.7% (active),72% (active),100% (active),99.7% (active),36%,100% (active),99.8% (active),25%,99% (active),99.4% (active),99% (active),99% (active),99.7% (active),70% (active),100% (active),99.5% (active)
C=Cc1ccc(B2NCCO2)cc1,-2%,99% (active),99.7% (active),7%,97% (active),99.5% (active),-8%,99% (active),99.6% (active),0%,74% (active),92.5% (active),8%,59%,99.5% (active),10%,99% (active),99.2% (active)
